Reference: PubChem BioAssay AID602193 (The Scripps Research Institute Molecular Screening Center, 2012)
Screen size: about 1,600 compounds; about 410 (26%) were called active.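 The calls were made as follows: active = mean inhibition over triplicates above the low-control well mean plus 3 SD, set per campaign (cut at about 13% in these data); inactive = the rest.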 This excerpt belongs to a sample that is enriched for actives.

Experiment: forskolin-stimulated cAMP inhibition in U2OS – cell-based, TR-FRET, triplicate, counter-screen for MC4R biased antagonist project (AID 602193);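 also: signal is single emission at 671 nm which falls as cellular cAMP rises; 0% = forskolin-stimulated wells and 100% = buffer without forskolin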
Settings: parental U2OS, LANCE TR-FRET, at 6.5 µM, active compounds read high

Compound | inhibition
COc1cccc(N2C(=O)NC(=O)/C(=C\c3ccc([N+](=O)[O-])s3)C2=O)c1 | 0.64% (inactive)
Cc1cccc(N2C(=O)NC(=O)/C(=C\c3cnn(-c4ccccc4)c3)C2=O)c1 | 14.2% (active)
